# Test results published in PubChem BioAssay AID588 (National Center for Advancing Translational Sciences (NCATS), 2007).
# About 25 (0.04%) of roughly 59,000 compounds were called active. This is one part of a sample in which actives are shown more often than they occur. The rule behind the calls is not given here.
# Assay: qHTS Assay for Spectroscopic Profiling in Resorufin Spectral Region
# Conditions: Compound fluorescence, resorufin region 547/598 nm, buffer; hits give high values
# Description: NIH Molecular Libraries Screening Centers Network [MLSCN] NIH Chemical Genomics Center [NCGC] […] Occasionally, the artifactual effect may originate from the compound#s own spectral or other biophysical properties which generally tend to track its assay concentration. Pre-screening/profiling the library with respect to the compounds# spectral properties should help one exclude false positives early on. While the most informative fluorescent profiling data set is obtained by performing a full excitation and emission scan of each well by using a monochromator-based plate reader, such an approach is practical only on a very limited scale as scanning each well requires long time. An alternative approach, applied here, is to perform plate reader scans using selected excitation and emission wavelength pairs to generate a multidimensional relational database that correlates compound concentration and the respective relative fluorescence intensity at a given wavelength set. A standard curve of resorufin present on each plate as six-point concentration series, was used to compute a normalized fluorescence response, termed dye-equivalent concentration, for each compound at each concentration.
# NCGC Assay Protocol Summary: Buffer: 100 mM Tris buffer, pH 8.0 Dye standard plate: The wells in columns 1 through 4 of a Kalypsys polypropylene 1536-well compound plate were filled with standard solutions of fluorophore corresponding to the spectral region of interest. Solutions of resorufin were placed in the following wells: M1, N1: 3 mM, M2, N2: 300 uM, M3, N3: 30 uM, M4, N4: zero (DMSO), O1, P1: 3 uM, O2, P2: […], O3, P3: 300 nM, O4, P4: zero (DMSO). Assay Steps: Six uL of buffer were dispensed to 1536-well Greiner black plates. Compounds and dye standards (23 nL) were transferred via Kalypsys PinTool. The plates were incubated for 15 min at room temperature, and then read on ViewLux (Perkin-Elmer) High-throughput CCD imager using 547 nm and 598 nm excitation and emission filter set. Keywords: NIH Roadmap, MLSCN, MLI, MLSMR, qHTS, NCGC, Resorufin, Fluorescent Profiling.
row,Structure (SMILES),max dye-equivalent concentration
1,CCCCn1c(SCc2ncc(-c3ccccc3)o2)nc2cc(S(N)(=O)=O)ccc21,inactive
2,O=C(CSc1nc2ccccc2[nH]1)c1cccs1,inactive
3,O=c1[nH]c(=O)n([C@H]2C[C@H](O)[C@H](CO)O2)cc1Br,inactive
4,COc1ccc(CCn2c(NCCCN3CCOCC3)nc3c2c(=O)[nH]c(=O)n3C)cc1,inactive
5,Nc1cc(=O)nc(SCc2ccccc2)n1Cc1ccco1,inactive
6,CCCCc1cc(=O)oc2cc(C)cc(OCc3nn[nH]n3)c12,inactive
7,CC(=O)OC(C(=O)NCCc1ccccc1)c1cccnc1 (configuration not stated),inactive
8,COc1cc(C(=O)Nc2oc(-c3ccccc3)c(-c3ccccc3)c2C#N)cc(OC)c1OC,inactive
9,Cn1c(=O)c(CCc2ccccc2)nc2cnc(Nc3ccccc3)nc21,inactive
10,CC1(CCC(=O)OC2CCCCC2)OCCO1,inactive
11,CC(C)C(c1nnnn1C1CCCC1)N1CCN(c2ccccc2F)CC1 (configuration not stated),inactive
12,CCC(=O)NC(=Nc1nc2ccccc2s1)NC(=O)CC,inactive
13,Cn1c(SCC(=O)OC2CCCCC2)nnc1-c1ccc(S(=O)(=O)N2CCCC2)cc1,inactive
14,CCN(CC(=O)NC(C)C)C(=O)CCNC(=O)c1ccc(Cl)cc1,inactive
15,CCOc1ccccc1/C=c1\sc2nc(-c3ccco3)nn2c1=O,inactive
16,COCCNc1ccnc(-c2cccc(NS(C)(=O)=O)c2)n1,inactive
17,C[C@@H]1C[C@H]2[C@@H]3C[C@H](F)C4=CC(=O)C=C[C@@]4(C)[C@]3(F)[C@H](O)C[C@]2(C)[C@@]1(O)C(=O)CO,inactive
18,C=CCn1c(SCc2csc(C)n2)nc2scc(-c3ccc(C)o3)c2c1=O,inactive
19,CCN(CC)P(=O)(C(NC(=O)OC)C(F)(F)C(F)(F)C(F)(F)C(F)F)N(CC)CC (configuration not stated),inactive
20,Cn1cccc1C(=O)N1CCC[C@@]2(CCN(Cc3nccs3)C2)C1,inactive
21,COc1ccccc1N(C(=O)Cn1nnc2ccccc21)C(C(=O)NCc1ccco1)c1ccc(C)o1 (configuration not stated),inactive
22,C=CCC(NCCCO)c1cccc(OC)c1OC (configuration not stated),inactive

row,Structure (SMILES),max dye-equivalent concentration
1,Cc1cccc2nc(CNc3ccc(F)cc3)cn12,inactive
2,Cc1ccc(C(=O)CS(C)(=O)=O)cc1,inactive
3,COc1cccc(C(=O)c2cc3ccc(O)cc3oc2=O)c1,inactive
4,C=CCn1c(SCC(=O)NC23CC4CC(CC(C4)C2)C3)nc(O)cc1=O,inactive
5,CC(C)(C)c1cc(C(=O)NCc2cccnc2)ccn1,inactive
6,O=C(O)C1CC=C(Cl)CC1C(=O)NCc1ccccc1 (configuration not stated),inactive
7,O=C1N=C(N2CCOCC2)CS1,inactive
8,CCCCOc1ccc(C(C)(O)CCN2CCOCC2)cc1 (configuration not stated),inactive
9,CN(C)c1ccc(-c2nc(NCCN3CCOCC3)c3ccccc3n2)cc1,inactive
10,CCCCNC(=O)c1ccccc1NC(=O)c1ccccc1N(C)S(C)(=O)=O,inactive
11,COCCn1c(=O)c(-c2cccs2)nc2cnc(N3CCN(C)CC3)nc21,inactive
12,Cc1ccc(NC(=O)NCC(c2cccnc2)N2CCOCC2)cc1 (configuration not stated),inactive
13,CCC(=O)N1CCc2cc(S(=O)(=O)NC(C(=O)N3CCc4ccccc4C3)C(C)C)ccc21 (configuration not stated),inactive
14,CCNc1ncc2nc(CCc3ccccc3)c(=O)n(-c3ccc(OC)cc3)c2n1,inactive
15,O=C1[C@@H]2C(Cc3ccc(O)cc3)NC3(C(=O)Nc4ccc(F)cc43)[C@@H]2C(=O)N1c1ccc(F)cc1 (some centres not stated),inactive
16,COc1ccc(-c2c3c(=O)n(C)c(=O)n(C)c3cn2NC(C)=O)cc1,inactive
17,COC(=O)c1ccc(NC(=O)CSc2nnc(CNc3ccc(OC)cc3)n2C)cc1,inactive
18,CCN(c1ccccc1)S(=O)(=O)c1cccc(C(=O)O)c1,inactive
19,Cc1ccc(F)cc1NC(=O)c1cccc(N(C)C)c1,inactive
20,CN(c1ccccc1)c1ccc(/C=c2\s/c(=C(/C#N)C(=O)C(C)(C)C)n(Cc3ccco3)c2=O)cc1,27 nM (active)
21,CCOC(=O)CSc1nc2c(sc(=S)n2CCc2ccccc2)c(=O)n1Cc1ccco1,inactive
22,Cc1ccc(CNC(=O)CN2CCN(Cc3ccc(Cl)cc3)C2=O)cc1,inactive

row,Structure (SMILES),max dye-equivalent concentration
1,O=C(NCc1ccco1)c1cc2sccc2n1Cc1ccc(F)cc1,inactive
2,CCC(C)Sc1nc2c(c(=O)[nH]c(=O)n2C)n1CC(O)COc1cccc2ccccc12 (configuration not stated),inactive
3,NCCNCC1CCNCC1,inactive
4,Cc1nn2c3cc(N4CCOCC4)ccc3nc2c2ccccc12,inactive
5,O=C(CN1CCOCC1)Nc1ccc(NC(=O)CN2CCOCC2)c(Cl)c1,inactive
6,COc1ccc(Cc2nnnn2CC(=O)O)cc1,inactive
7,COc1cc(OC)c(C(=O)NC2CC(C)(C)NC(C)(C)C2)cc1OC,inactive
8,CN1CCN2c3ccccc3Cc3ccccc3[C@@H]2C1,inactive
9,COCCN(C(=O)CCC(=O)Nc1ccccn1)C(C(=O)NCCC(C)C)c1ccc(OC)cc1 (configuration not stated),inactive
10,COc1ccc2[nH]c3ccc(OC)cc3c2c1,inactive
11,Cc1c(S(=O)(=O)O)ccc(N=Nc2c(O)c(C(=O)O)cc3ccccc23)c1Cl,inactive
12,COCCn1c(=O)[nH]c2cc(C(=O)NCc3cccnc3)ccc2c1=O,inactive
13,COc1ccc(CN2C(=O)CN=C2Nc2ccc(C)cc2C)cc1,inactive
14,Cc1cc(C(F)(F)F)c(C#N)c(SCC(=O)NC2CC2)n1,inactive
15,CCOc1c(OC)cc(C2C(C#N)=C(N)Oc3n[nH]c(-c4ccncc4)c32)cc1OC (configuration not stated),inactive
16,O=C1C(=O)N(CCN2CCOCC2)C(c2ccccn2)/C1=C(/O)c1ccc(Cl)cc1 (configuration not stated),inactive
17,NS(=O)(=O)c1cc(Cl)c(Cl)c(S(N)(=O)=O)c1,inactive
18,Cc1nc2ccccc2cc1O,inactive
19,Cc1nc2cnc(N3CCN(C)CC3)nc2n(CCC#N)c1=O,inactive
20,CC(C)(CNCC(O)c1ccccc1)N1CCOCC1 (configuration not stated),inactive
21,O=C(CCCn1c(=O)oc2ccccc21)Nc1cccnc1,inactive
22,Cc1cccc(-n2c(N)cc(=O)nc2SC(C)C(=O)NC2CCCCC2)c1 (configuration not stated),inactive

row,Structure (SMILES),max dye-equivalent concentration
1,CCOC(=O)C1CCN(C(=O)CC2C(=O)N(Cc3ccccc3)C(C)c3nc4ccccc4n32)CC1 (configuration not stated),inactive
2,N#CC1=C(N)Oc2n[nH]c(CSc3ccccc3)c2C12C(=O)Nc1ccccc12 (configuration not stated),inactive
3,CNc1ncnc2ccc(-c3cccc(NS(C)(=O)=O)c3)cc12,inactive
4,c1ccc2c(Nc3ccncc3)nc(-c3ccc4c(c3)OCO4)nc2c1,inactive
5,Cc1nc2cnc(Nc3ccccc3)nc2n(C[C@H]2CCCO2)c1=O,inactive
6,Cc1cc(C)cc(OCc2nnc(SCC(=O)OC3CCCCC3)o2)c1,inactive
7,Cc1ccc(S(=O)(=O)N2CCOCC2)cc1C(=O)NCc1ccc(F)cc1,inactive
8,Cc1ccc(CNC(=O)C2CC(=O)N(C3CCCCCCC3)C2)cc1 (configuration not stated),inactive
9,COc1ccc(O)c(C(=O)c2cnc3onc(C(C)C)c3c2)c1,inactive
10,O=C(c1ccc2c(c1)C(=O)N(c1ccc(Cl)cc1)C2=O)N1CCN(c2ccccn2)CC1,inactive
11,O=c1cc(-c2ccccc2)nc(N2CCCCC2)[nH]1,inactive
12,C[N+]1(CCNC(=O)/C=N/O)CCCCC1,inactive
13,COC(=O)c1ccc(Oc2nc(Nc3ccc(F)cc3)nc(N3CCCC3)n2)cc1,inactive
14,CCOc1cc(C2C(C(=O)OC)=CN(C3CCCC3)C=C2C(=O)OC)cc(Br)c1O,inactive
15,CCOCC(=O)Nc1cc(OC)c(Cl)cc1OC,inactive
16,Cc1cccc(C)c1NC(=O)CCCSc1nnc(-c2ccco2)n1-c1ccccc1,inactive
17,Cc1nc(NC(CC(C)C)C(=O)O)c2nc(C)oc2n1 (configuration not stated),inactive
18,CCCOC(=O)C1=C(C)NC2=C(C(=O)C(C(=O)OC)C(C)C2)C1c1ccc(N(C)C)cc1 (configuration not stated),inactive
19,Cc1c(C(=O)CN2CCOCC2)[nH]c2ccccc12,inactive
20,CCCOc1ccccc1-c1nc(SCCC(=O)O)n[nH]1,inactive
21,CCOC(=O)N1CCN(C(=O)CSc2nnc(-c3c[nH]c4ccccc34)n2CCOC)CC1,inactive
22,O=C(Nc1cnccn1)c1cccnc1,inactive

row,Structure (SMILES),max dye-equivalent concentration
1,CCC(=O)Nc1cccc(NC(=O)CSc2nnnn2C2CCCC2)c1,inactive
2,CCCCC[C@H](O)CCCC(=O)O,inactive
3,COCCNC(=O)C(c1ccc(C)o1)N(Cc1cccs1)C(=O)c1snc(C(N)=O)c1N (configuration not stated),inactive
4,COc1ccc(-n2c(SCC(=O)NCc3cccs3)nnc2-c2ccoc2C)cc1,inactive
5,Cc1ccc(NC(=O)CN2CCC3(O)CCCCC3C2c2ccc3c(c2)OCO3)c(C)c1 (configuration not stated),inactive
6,COc1cc(-c2noc(C3CCCN(S(=O)(=O)c4cccc(Cl)c4)C3)n2)cc(OC)c1OC (configuration not stated),inactive
7,Cc1ccc(C(=O)NCC(=O)O)cc1S(=O)(=O)N1CCCCC1,inactive
8,CCOC(=O)N1CCN(C(=O)c2nn(-c3ccc(C)cc3)c(=O)c3c2c2ccccc2n3C)CC1,inactive
9,CCC(C(=O)N1CCOCC1)n1c(C(=O)OC)cc2occc21 (configuration not stated),inactive
10,Cn1c(SCc2c(F)cccc2Cl)nnc1-c1cnccn1,inactive
11,COc1ccc(-n2c(=O)c(-c3cn(C)c4ccccc34)nc3cnc(OC)nc32)cc1,inactive
12,Cc1ccc(C(C)C)c(OCc2nnc(SCC(=O)Nc3nccs3)n2C)c1,inactive
13,COc1cccc(OCC(O)CN2CCN(CCO)CC2)c1 (configuration not stated),inactive
14,COc1ccccc1-c1nc(NCCNC(C)=O)c2ccccc2n1,inactive
15,Cc1ccc(-n2c(Cc3cccs3)nnc2SCC(=O)OC(C)C)cc1,inactive
16,O=C(c1ccco1)N1CCC[C@@]2(CCN(Cc3nccs3)C2)C1,inactive
17,Cc1cc(=O)n2nc(N3CCCC(C(=O)NCCC4=CCCCC4)C3)sc2n1 (configuration not stated),inactive
18,COc1ccc2c(CC(=O)Nc3nnc(C4CC4)s3)coc2c1,inactive
19,CC(=O)OCc1cc(=O)n(C)c(=O)n1C,inactive
